According to PubChem BioAssay (EPA / NIEHS):
Records with an inconclusive call do not appear. Activity calls are given as the source filed them. Rule for the calls, unless noted: active = hit-call score of the fitted dose curve at least 0.9, where 1 is the maximum; inconclusive = response in the unintended direction; inactive = score below 0.9.

What was measured:
[1] = biological target: T1, Thyroid hormone receptor alpha (Rattus norvegicus) + Thyroid hormone receptor beta (Rattus norvegicus) (UniProt P18113+P63059); assay: TOX21_TR_LUC_GH3_Agonist_Followup: Tox21 GH3 Thyroid Hormone Receptor Agonism Luciferase Follow-Up Assay (AID 2283939)
T1 sequence (P63059 whole entry, looked up): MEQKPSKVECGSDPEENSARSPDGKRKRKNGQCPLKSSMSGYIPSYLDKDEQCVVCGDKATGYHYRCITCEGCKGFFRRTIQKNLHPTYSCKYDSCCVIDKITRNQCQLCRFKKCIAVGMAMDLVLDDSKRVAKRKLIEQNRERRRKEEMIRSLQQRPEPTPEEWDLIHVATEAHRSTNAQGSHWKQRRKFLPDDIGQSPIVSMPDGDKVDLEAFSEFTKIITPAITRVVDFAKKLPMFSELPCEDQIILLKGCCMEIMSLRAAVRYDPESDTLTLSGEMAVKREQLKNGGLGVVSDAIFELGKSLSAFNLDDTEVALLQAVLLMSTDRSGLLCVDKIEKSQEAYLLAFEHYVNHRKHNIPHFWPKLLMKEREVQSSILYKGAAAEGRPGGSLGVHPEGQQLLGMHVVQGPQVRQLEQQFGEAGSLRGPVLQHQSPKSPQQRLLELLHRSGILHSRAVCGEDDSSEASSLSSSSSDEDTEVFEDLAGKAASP
T1 sequence (P18113 whole entry, looked up): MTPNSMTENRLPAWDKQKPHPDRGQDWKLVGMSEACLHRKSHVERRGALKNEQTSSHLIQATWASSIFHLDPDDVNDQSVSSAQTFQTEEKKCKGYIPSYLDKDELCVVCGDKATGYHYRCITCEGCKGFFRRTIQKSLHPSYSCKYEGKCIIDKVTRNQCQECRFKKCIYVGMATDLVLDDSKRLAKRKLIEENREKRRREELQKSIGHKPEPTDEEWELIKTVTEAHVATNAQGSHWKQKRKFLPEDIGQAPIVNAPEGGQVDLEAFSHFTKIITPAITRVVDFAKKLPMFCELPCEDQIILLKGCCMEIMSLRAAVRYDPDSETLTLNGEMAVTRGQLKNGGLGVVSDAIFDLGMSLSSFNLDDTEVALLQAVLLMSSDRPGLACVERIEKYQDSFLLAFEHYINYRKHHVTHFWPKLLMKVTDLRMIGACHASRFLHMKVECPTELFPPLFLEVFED
Summary of the method: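 Rat GH3 cells (1,500/well) in serum-free assay medium, treated with 15-point series, 92 uM to 5 nM final, for 24 h at 37C. Luciferase via ONE-Glo luminescence; gain of signal fitted against DMSO, T3 positive control.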

THRA (gene 7067) [2] = biological target: THRA (gene 7067) (UniProt P10827); assay: TOX21_TRA_COA_Agonist_Followup_ratio: Tox21 Thyroid Hormone Receptor alpha Agonism through Coactivator Recruitment Follow-Up Assay, Ratio (AID 2283948; active = hit-call score of the fitted dose curve at least 0.9, where 1 is the maximum; inactive = score below 0.9)
Sequence of THRA (gene 7067) (P10827 whole entry, looked up, the tested form may be a part): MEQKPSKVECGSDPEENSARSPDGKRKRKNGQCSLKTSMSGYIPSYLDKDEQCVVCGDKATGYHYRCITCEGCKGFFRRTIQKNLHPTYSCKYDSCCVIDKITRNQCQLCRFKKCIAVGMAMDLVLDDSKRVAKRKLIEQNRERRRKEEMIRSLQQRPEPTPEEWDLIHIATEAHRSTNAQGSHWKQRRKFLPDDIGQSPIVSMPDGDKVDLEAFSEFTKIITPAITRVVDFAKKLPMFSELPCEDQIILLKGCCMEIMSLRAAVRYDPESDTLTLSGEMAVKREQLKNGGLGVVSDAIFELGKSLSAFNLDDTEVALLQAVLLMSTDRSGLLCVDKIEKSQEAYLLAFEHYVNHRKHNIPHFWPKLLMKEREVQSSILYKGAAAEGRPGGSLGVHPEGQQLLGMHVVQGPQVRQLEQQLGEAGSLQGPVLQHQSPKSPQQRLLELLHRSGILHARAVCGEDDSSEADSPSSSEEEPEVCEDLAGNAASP
Summary of the method: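 First, compound was incubated with 2.5 nM GST-TRα LBD in 0.10% BSA. Next, 200 nM fluorescein-SRC-2 and 2 nM Tb-anti-GST antibody were added. Finally, the 520:495 nm ratio was normalized to DMSO and T3 controls.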

THRB (gene 7068) [3] = biological target: THRB (gene 7068) (UniProt P10828); assay: TOX21_TRB_BLA_Agonist_Followup_ratio: Tox21 Thyroid Hormone Receptor beta Agonism Beta-lactamase (BLA) Follow-Up Assay, Ratio (AID 2283954)
Sequence of THRB (gene 7068) (P10828 whole entry, looked up, the tested form may be a part): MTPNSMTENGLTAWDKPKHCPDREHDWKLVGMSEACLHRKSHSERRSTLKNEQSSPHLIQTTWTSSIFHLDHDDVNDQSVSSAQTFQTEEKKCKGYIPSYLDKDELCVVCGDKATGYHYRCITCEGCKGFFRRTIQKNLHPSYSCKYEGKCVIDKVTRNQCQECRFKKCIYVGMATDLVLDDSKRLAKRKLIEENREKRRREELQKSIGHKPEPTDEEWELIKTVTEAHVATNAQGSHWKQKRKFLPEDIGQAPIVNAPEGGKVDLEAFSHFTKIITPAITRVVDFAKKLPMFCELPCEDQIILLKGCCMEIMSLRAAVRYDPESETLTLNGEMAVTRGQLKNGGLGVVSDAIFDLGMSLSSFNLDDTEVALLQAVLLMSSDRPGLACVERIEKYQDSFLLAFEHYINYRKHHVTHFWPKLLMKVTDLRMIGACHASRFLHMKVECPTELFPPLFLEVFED
Summary of the method: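 Human TRβ LBD–GAL4 DBD fusion in GeneBLAzer UAS-bla HEK293T cells; 11 concentrations in triplicate, 18 h at 37°C/5% CO2, T3 as agonist control. CCF4-AM substrate 2 h at room temperature; 460:530 nm ratio fitted for gain of signal versus DMSO.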

[4] = TOX21_TRB_BLA_Agonist_Followup_viability: Viability Assessment in the Tox21 Thyroid Hormone Receptor beta Agonism Beta-lactamase (BLA) Follow-Up Assay (AID 2283956)
Summary of the method: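 TRb-bla HEK293T cells (GAL4-DBD/human TRb LBD) in 2% charcoal-stripped FBS medium were exposed 18 h at 37C to 11 concentrations in triplicate. CellTiter-Glo ATP luminescence was read after 30 min at room temperature, with bidirectional fitting against DMSO.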

THRB (gene 7068) [5] = biological target: THRB (gene 7068) (UniProt P10828); assay: TOX21_TRB_COA_Agonist_Followup_ratio: Tox21 Thyroid Hormone Receptor beta Agonism through Coactivator Recruitment Follow-Up Assay, Ratio (AID 2283963; active = hit-call score of the fitted dose curve at least 0.9, where 1 is the maximum; inactive = score below 0.9)
Summary of the method: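 First, the GST-fused TRβ ligand-binding domain (5.0 nM) was incubated with test compound in 0.10% BSA. Next, fluorescein-tagged SRC-2 peptide (200 nM) and terbium anti-GST antibody (2 nM) were added. Finally, TR-FRET emission ratios were normalized against DMSO and T3 controls.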

[6] = biological target: Retinoic acid receptor RXR-alpha (Homo sapiens) (UniProt P19793); assay: TOX21_TR_RXR_BLA_Agonist_Followup_ratio: Tox21 Thyroid Hormone Receptor beta Retinoid X Receptor alpha (RXRa) Agonism Beta-lactamase (BLA) Follow-Up Assay, Ratio (AID 2283968)
Sequence of Retinoic acid receptor RXR-alpha (Homo sapiens) (P19793 whole entry, looked up, the tested form may be a part): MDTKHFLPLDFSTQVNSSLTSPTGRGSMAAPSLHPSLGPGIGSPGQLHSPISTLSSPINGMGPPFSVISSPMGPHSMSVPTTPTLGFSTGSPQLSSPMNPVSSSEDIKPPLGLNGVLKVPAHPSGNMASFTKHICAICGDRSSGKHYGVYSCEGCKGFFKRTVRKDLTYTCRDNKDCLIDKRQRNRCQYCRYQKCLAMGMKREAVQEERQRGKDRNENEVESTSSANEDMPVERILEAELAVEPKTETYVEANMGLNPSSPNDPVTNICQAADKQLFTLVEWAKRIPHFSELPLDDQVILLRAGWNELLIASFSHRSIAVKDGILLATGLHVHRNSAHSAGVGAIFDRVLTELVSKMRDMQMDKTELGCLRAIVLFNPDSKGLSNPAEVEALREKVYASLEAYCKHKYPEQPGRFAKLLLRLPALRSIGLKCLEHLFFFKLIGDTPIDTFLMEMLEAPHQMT
Summary of the method: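 This follow-up tests whether responses seen in the TR GH3 luciferase agonist screen are specific, using a GAL4-driven beta-lactamase reporter for RXRa in HEK293T cells. Compound exposure lasts 16 h; signal is the cleaved/uncleaved substrate ratio.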

[7] = TOX21_TR_RXR_BLA_Agonist_Followup_viability: Viability Assessment in the Tox21 Thyroid Hormone Receptor beta Retinoid X Receptor alpha (RXRa) Agonism Beta-lactamase (BLA) Follow-Up Assay (AID 2283970)
Summary of the method: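 In qHTS format, RXRa-bla HEK293T cells (2,500/well) received compound for 16h. ATP content was then measured with CellTiter-Glo, and responses were fitted bidirectionally relative to DMSO controls.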

[8] = TOX21_PR_LUC_Followup_Antagonist_viability: Viability Assessment in the Tox21 HEK293 Progesterone Receptor (PR) Antagonism Luciferase Follow-Up Assay (AID 2283940)
Summary of the method: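 Cellular ATP, measured with luciferase-coupled CellTiter-Glo, served as the viability endpoint after HEK293-PR-A-luc cells were exposed to test compounds for 16 h at 37C.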

[9] = TOX21_PR_LUC_Followup_Agonist_viability: Viability Assessment in the Tox21 HEK293 Progesterone Receptor (PR) Agonism Luciferase Follow-Up Assay (AID 2283941);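 note: loss of signal means cytotoxicity so actives lower viability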
Summary of the method: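 Luminescent ATP quantitation (CellTiter-Glo) serves as the read-out; a drop flags cytotoxic compounds. Cells are HEK293-PR-A-luc grown in 10% charcoal-stripped FBS, plated 3,000/well, and exposed to compound for 16 h.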

[10] = CCTE_Harrill_HTTr_Viability_DMEM_6hr: (Pilot) CCTE's 6-hour Cell Viability Assessment for the High-Throughput Transcriptomics (HTTr) Platform, in MCF-7 cells cultured in DMEM + 10% fetal bovine serum, Harrill Lab (AID 2283973; active = hit-call score of the fitted dose curve at least 0.9, where 1 is the maximum; inactive = score below 0.9)
Summary of the method: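 MCF-7 cells in DMEM + 10% FBS, eight-point dilution series, 6 h exposure. Membrane integrity by propidium iodide exclusion with high-content imaging; bidirectional fit versus DMSO.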

[11] = CCTE_Harrill_HTTr_Viability_DMEM_12hr: (Pilot) CCTE's 12-hour Cell Viability Assessment for the High-Throughput Transcriptomics (HTTr) Platform, in MCF-7 cells cultured in DMEM + 10% fetal bovine serum, Harrill Lab (AID 2283974; active = hit-call score of the fitted dose curve at least 0.9, where 1 is the maximum; inactive = score below 0.9)
Summary of the method: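 MCF-7 cells in DMEM + 10% FBS exposed 12 h to an eight-point dilution series; membrane integrity scored by propidium iodide exclusion with high-content imaging, bidirectional fitting versus DMSO.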

[12] = CCTE_Harrill_HTTr_Viability_DMEM_24hr: (Pilot) CCTE's 24-hour Cell Viability Assessment for the High-Throughput Transcriptomics (HTTr) Platform, in MCF-7 cells cultured in DMEM + 10% fetal bovine serum, Harrill Lab (AID 2283975; active = hit-call score of the fitted dose curve at least 0.9, where 1 is the maximum; inactive = score below 0.9)
Summary of the method: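 MCF-7 cells in DMEM with 10% FBS exposed for 24 hours to an eight-point dilution series. Membrane integrity by propidium iodide exclusion with high content imaging; bidirectional fit against DMSO.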

[13] = CCTE_Harrill_HTTr_Viability_PRF_DMEM_6hr: (Pilot) CCTE's 6-hour Cell Viability Assessment for the High-Throughput Transcriptomics (HTTr) Platform, in MCF-7 cells cultured phenol red-free DMEM + 10% charcoal-stripped fetal bovine serum, Harrill Lab (AID 2283976; active = hit-call score of the fitted dose curve at least 0.9, where 1 is the maximum; inactive = score below 0.9)
Summary of the method: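 MCF-7 cells in phenol red-free DMEM with 10% charcoal-stripped FBS exposed 6 hours to an eight-point dilution series. Propidium iodide exclusion imaged; curves fitted bidirectionally against DMSO.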

[14] = CCTE_Harrill_HTTr_Viability_PRF_DMEM_12hr: (Pilot) CCTE's 12-hour Cell Viability Assessment for the High-Throughput Transcriptomics (HTTr) Platform, in MCF-7 cells cultured in phenol red-free DMEM + 10% charcoal-stripped fetal bovine serum, Harrill Lab (AID 2283977; active = hit-call score of the fitted dose curve at least 0.9, where 1 is the maximum; inactive = score below 0.9)
Summary of the method: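 MCF-7 cells in phenol red-free DMEM with 10% charcoal-stripped FBS exposed 12 hours to an eight-point dilution series. Viability assessed by high-content imaging of propidium iodide exclusion; bidirectional fit versus DMSO.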

[15] = biological target: T1, Thyroid hormone receptor alpha (Rattus norvegicus) + Thyroid hormone receptor beta (Rattus norvegicus); assay: TOX21_TR_LUC_GH3_Antagonist_Followup: Tox21 GH3 Thyroid Hormone Receptor Antagonism Luciferase Follow-Up Assay (AID 2283942)
Summary of the method: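 Rat pituitary GH3 cells with a TRα/TRβ-driven luciferase reporter, 5 h attachment, then 15 concentrations (92 uM to 5nM final) plus 1.0 nM T3 agonist, 24 h at 37C/5% CO2. ONE-Glo luminescence; signal change fitted against DMSO baseline.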

THRB (gene 7068) [16] = biological target: THRB (gene 7068) (UniProt P10828); assay: TOX21_TRB_BLA_Antagonist_Followup_ratio: Tox21 Thyroid Hormone Receptor beta Antagonism Beta-lactamase (BLA) Follow-Up Assay, Ratio (AID 2283958)
Summary of the method: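 In this antagonist-mode follow-up, a stably integrated GAL4-TRβ LBD fusion drives a UAS-beta-lactamase reporter in HEK293T cells. Loss of ratio signal relative to DMSO after 18 h treatment indicates activity; parallel CellTiter-Glo flags cytotoxicity.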

[17] = TOX21_TRB_BLA_Antagonist_Followup_viability: Viability Assessment in the Tox21 Thyroid Hormone Receptor beta Antagonism Beta-lactamase (BLA) Follow-Up Assay (AID 2283961)
Summary of the method: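 Cytotoxicity is measured in parallel with the antagonist-mode TRβ beta-lactamase screen, using ATP-coupled luciferase luminescence. Engineered HEK293T cells are treated for 18 h with 11-point compound series in triplicate.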

THRB (gene 7068) [18] = biological target: THRB (gene 7068) (UniProt P10828); assay: TOX21_TRB_COA_Antagonist_Followup_ratio: Tox21 Thyroid Hormone Receptor beta Antagonism through Coactivator Recruitment Follow-Up Assay, Ratio (AID 2283967)
Summary of the method: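 Cell-free TR-FRET coactivator recruitment with GST-tagged TRβ LBD (5.0 nM) and fluorescein-labeled SRC-2 peptide (200 nM) detected by terbium anti-GST antibody (2 nM). The 520:495 nm emission ratio was normalized to DMSO (0%) and T3 (100%).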

[19] = biological target: Retinoic acid receptor RXR-alpha (Homo sapiens) (UniProt P19793); assay: TOX21_TR_RXR_BLA_Antagonist_Followup_ratio: Tox21 Thyroid Hormone Receptor beta Retinoid X Receptor alpha (RXRa) Antagonism Beta-lactamase (BLA) Follow-Up Assay, Ratio (AID 2283972)
Summary of the method: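 Antagonist mode used GAL4 UAS-driven beta-lactamase in HEK293T cells expressing RXRa, treated for 16 h with compound concentration series. Activity was taken from the blue/green (460:530 nm) ratio of cleaved to uncleaved substrate.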

THRA (gene 7067) [20] = biological target: THRA (gene 7067) (UniProt P10827); assay: TOX21_TRA_COA_Antagonist_Followup_ratio: Tox21 Thyroid Hormone Receptor alpha Antagonism through Coactivator Recruitment Follow-Up Assay, Ratio (AID 2283953)
Summary of the method: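 This follow-up to the GH3 luciferase screen checks specificity in a cell-free format. It measures SRC-2 coactivator peptide binding to TRα LBD by TR-FRET and scores loss of ratio signal relative to DMSO.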

Cc1ccc(N)cc1
outcome [1]: inactive | outcome (THRA (gene 7067) [2]): inactive | outcome (THRB (gene 7068) [3]): inactive | outcome [4]: inactive | outcome (THRB (gene 7068) [5]): inactive | outcome [6]: inactive | outcome [7]: inactive

C[C@]12C=CC3=C4CCC(=O)C=C4CC[C@H]3[C@@H]1CC[C@@H]2O
outcome [8]: inactive | outcome [9]: inactive

CS(=O)(=O)NC(=O)c1cc(Oc2ccc(C(F)(F)F)cc2Cl)ccc1[N+](=O)[O-]
outcome [10]: inactive | outcome [11]: inactive | outcome [12]: inactive | outcome [13]: inactive | outcome [14]: inactive

CN(C)c1ccc(C(=O)c2ccc(N(C)C)cc2)cc1
outcome [15]: inactive | AC50 (THRB (gene 7068) [16]): 2660 nM (active) | outcome [17]: inactive | outcome (THRB (gene 7068) [18]): inactive | outcome [19]: inactive

O=[N+]([O-])c1ccc(Oc2ccc(Cl)cc2Cl)cc1
outcome [8]: inactive | outcome [9]: inactive

Clc1ccc(Cl)c(Cl)c1
outcome (THRA (gene 7067) [2]): inactive | outcome (THRB (gene 7068) [3]): inactive | outcome [4]: inactive | outcome (THRB (gene 7068) [5]): inactive | outcome [6]: inactive | outcome [7]: inactive

CCCCOC(=O)c1ccccc1C(=O)OCc1ccccc1
outcome [8]: inactive | outcome [9]: inactive

Clc1ccc(C(c2ccc(Cl)cc2)C(Cl)(Cl)Cl)cc1
outcome [8]: inactive | outcome [9]: inactive

COC(=O)Nc1nc2ccccc2[nH]1
outcome [15]: inactive | outcome (THRA (gene 7067) [20]): inactive | outcome [17]: inactive | outcome (THRB (gene 7068) [18]): inactive | outcome [19]: inactive
